Data reported in PubChem BioAssay (NCATS).
“And” between values parts separate entries of the source, which are not always exact repeats. Identical values can stand only once. Results filed as inconclusive are left out. Values without a mark were called inactive. The source made the active and inactive calls. Calls follow the shape of the dose curve; as a rule, active = well fitted inhibition curve with a large enough effect; inconclusive = small, poorly fitted or top-dose-only effect; inactive = no such curve, though single readings can be large or run the other way. Where a SMILES comes first, the peptide text is derived from it. [ ]: non-standard residue; d: D form. dPhe(4-Cl) = N[C@H](Cc1ccc(Cl)cc1)C(=O)O; d2Nal = N[C@H](Cc1ccc2ccccc2c1)C(=O)O; dCit = NC(=O)NCCC[C@@H](N)C(=O)O; d3Pal = N[C@H](Cc1cccnc1)C(=O)O
% is scaled to controls: 0 for no effect and ±100 for the full control effect; potency is read from the fitted curve at half-maximal effect.

Assay: Primary qHTS for inhibitors of nuclear receptor binding SET domain protein 2 (NSD2) in an RCH-ACV wild type WT cells (2C) (AID 1645877); also: nearly all actives have a fitted effect of over 70% in size
Conditions: RCH-ACV (leukaemia line) NSD2 WT (2C) viability, CellTiter-Glo, 72 h; series mostly up to 44.9 µM; activity change, negative = cell killing: at the top concentration
Source text: Assay Provider: Jonathan D. Licht, MD
University of Florida College of Medicine, Gainesville, FL
Mutations in epigenetic regulators are common in relapsed pediatric acute lymphoblastic leukemia (ALL). Here, we uncovered the mechanism underlying the relapse of ALL driven by an activating mutation of the NSD2 histone methyltransferase (p.E1099K). […] Correction of this mutation restored glucocorticoid sensitivity. The transcriptional response to glucocorticoids was blocked in NSD2 mutant cells due to depressed glucocorticoid receptor (GR) levels and the failure of glucocorticoids to autoactivate GR expression. […] Pre-treatment of NSD2 p.E1099K cell lines and PDX samples with PRC2 inhibitors reversed glucocorticoid resistance in vitro and in vivo.
High-throughput drug screening of isogenic RCH-ACV cell lines was performed at the National Center for Advancing Translational Science (NCATS), National Institutes of Health as previously described (1). Briefly, isogenic RCH-ACV NSD2 p.E1099K mutant (9B) and WT cells (2C) were plated at 500 cells/well in a 1536-well plate with a 72-hour incubation with compounds prior to addition of CellTiter-Glo to assess cell viability. NCATS libraries screened include: NPC, MIPE 5.0, Kinase and NPACT. To determine compound activity in the qHTS assay, the concentration-response data for each sample was plotted and modeled by a four-parameter logistic fit yielding IC50 and efficacy (maximal response) values. The area under the curve (AUC) of the dose-response curve ensures both efficacy (magnitude of cell killing) and potency (concentration that elicits cell killing) are accounted for in the analysis of activity.
1. Tobie D Lee, Olivia W Lee, Kyle R Brimacombe, Lu Chen, Rajarshi Guha, Sabrina Lusvarghi, Bethilehem G Tebase, Carleen Klumpp-Thomas, Robert W Robey, Suresh V Ambudkar, Min Shen, Michael M Gottesman, Matthew D Hall. A High-Throughput Screen of a Library of Therapeutics Identifies Cytotoxic Substrates of P-glycoprotein. Mol Pharmacol. 2019, Nov;96(5):629-640.
With `CC(Oc1cc(-n2cnc3ccc(CN4CCN(C)CC4)cc32)sc1C(N)=O)c1ccccc1C(F)(F)F` (stereo not given) the Potency was 0.649 µM (active). For `CCC1=CC2CN(C1)Cc1c([nH]c3ccccc13)[C@@](C(=O)OC)(c1cc3c(cc1OC)N(C)[C@H]1[C@@](O)(C(=O)OC)[C@H](OC(C)=O)[C@]4(CC)C=CCN5CC[C@]31[C@@H]54)C2` (stereo not given in full), the Potency was 0.0317 µM (active). For `C[C@@H]1O[C@@H](OC[C@H]2O[C@@H](OC(CCCCc3ccc(O)cc3)CCc3ccc(O)cc3)[C@H](O)[C@@H](O)[C@@H]2O)[C@H](O)[C@H](O)[C@H]1O` (stereo not given in full), the “activity change, negative = cell killing” value was -13.1% [at 17.3 µM]. With `CC1(C)C2CC(OC3OC(COC4OCC(O)(CO)C4O)C(O)C(O)C3O)C1(C)CC2O` (stereo not given) the “activity change, negative = cell killing” value was -10.7% [at 17.3 µM]. With `C=C1C(=O)O[C@@H]2C[C@H](C)[C@@]3(O)C=C(C(C)=O)[C@]4(CC3C[C@H]12)C(=O)O[C@H]1C[C@@H](C)C(CCC(C)=O)=CC[C@H]14` (stereo not given in full) the Potency was 8.93 µM (active). With `COC(=O)c1ccccc1O[C@@H]1O[C@H](CO)[C@@H](O)[C@H](O)[C@H]1O[C@@H]1O[C@@H](C)[C@H](O)[C@@H](O)[C@H]1O` the “outcome” value was “inactive [at 17.3 µM]”. For `C#CCN(Cc1cc2c(=O)n(C)c(CN3CCN(C)CC3)nc2cc1Cl)c1ccc(C(=O)NCc2cccnc2)cc1`, the “activity change, negative = cell killing” value was -95.7%. With `O=C(OC1C=C(CO)C2C(OC3OC(CO)C(O)C(O)C3O)OC=CC12)c1ccc(O)cc1` (stereo not given) the “outcome” value was “inactive [at 17.3 µM]”. For `COc1cc(O)cc(/C=C/c2ccc(O[C@@H]3O[C@H](CO)[C@@H](O)[C@H](O)[C@H]3O)cc2)c1`, the Potency was 7.96 µM (active). In the case of `CC(C)(C)Nc1nc(Nc2ccc(C(N)=O)cc2)cc(N)c1C#N`, the Potency is reported as 1.45 µM (active). For `C=CC(C)(C)C12C=C(OC)C(=O)N3C(C(C)C)C(=O)NC31N(OC)c1ccccc12` (stereo not given), the “activity change, negative = cell killing” value was -6.67% [at 17.3 µM]. In the case of `COC(=O)C1=CO[C@@H](O[C@@H]2O[C@H](CO)[C@@H](O)[C@H](O)[C@H]2O)[C@@H]2C(CO)=CC[C@]12O`, the “outcome” value is reported as “inactive [at 17.3 µM]”. With `COC(=O)c1cc(OC)c(O[C@@H]2O[C@@H](C)[C@H](O)[C@@H](O)[C@H]2O)c(OC)c1` the “outcome” value was “inactive”. In the case of `C=C1C(=O)O[C@@H]2/C=C(\C)C(=O)/C=C/[C@](C)(O)C[C@@H](OC(=O)C(C)C)[C@@H]12`, the Potency is reported as 0.284 µM (active). With `CC(=O)N[C@H](Cc1ccc2ccccc2c1)C(=O)N[C@H](Cc1ccc(Cl)cc1)C(=O)N[C@H](Cc1cccnc1)C(=O)N[C@@H](CO)C(=O)N[C@@H](Cc1ccc(O)cc1)C(=O)N[C@H](CCCNC(N)=O)C(=O)N[C@@H](CC(C)C)C(=O)N[C@@H](CCCN=C(N)N)C(=O)N1CCC[C@H]1C(=O)N[C@H](C)C(N)=O` (Ac-[d2Nal][dPhe(4-Cl)][d3Pal]SY[dCit]LRP[dA]-NH2) the “outcome” value was “inactive [at 17.3 µM]”. For `CCCCc1ccc(C(=O)Nc2cc(-c3ccc(Cl)cc3)nn2-c2ccc(Cl)cc2)cc1`, the “activity change, negative = cell killing” value was -25.4%. `C/C=C(\C)C(=O)O[C@@H]1CC2[C@@H](CC=C3C[C@@H](O[C@H]4C[C@H](OC)[C@H](O[C@H]5C[C@H](OC)[C@H](O[C@@H]6O[C@H](C)[C@@H](O[C@H]7C[C@H](OC)[C@H](O[C@@H]8O[C@H](CO)[C@@H](O)[C@H](O)[C@H]8O)[C@@H](C)O7)[C@H](OC)[C@H]6O)[C@@H](C)O5)[C@@H](C)O4)CC[C@@]32C)[C@@]2(O)CC[C@H](C(C)=O)[C@@]12C` (stereo not given in full) showed an activity change, negative = cell killing of -12.6% [at 9.23 µM]. With `CC[C@@H](O)C[C@@H]1C(C)=C[C@@H]2CCCC[C@@H]2[C@@]1(C)C(=O)O` the “outcome” value was “inactive”. With `COc1cccc(C(=O)N2CCN(C(=O)COc3cccc(C)c3)CC2)c1OC` the “activity change, negative = cell killing” value was -26.6%. With `CCc1cnn2c(NCc3ccc[n+]([O-])c3)cc(N3CCCCC3CCO)nc12` (stereo not given) the Potency was 0.0092 µM (active). For `C/C(=C\CC[C@@H](C)[C@H]1CC(O)[C@@]2(C)C3CC[C@H]4C(C)(C)[C@@H](OC5OCC(O)C(O)C5OC5OC(CO)C(O)C(O)C5O)CC[C@@]45C[C@@]35CC(O)[C@]12C)C(=O)O` (stereo not given in full), the “activity change, negative = cell killing” value was -13.7% [at 17.3 µM]. With `COc1cccc(Nc2ncnn3ccc(CN4CC[C@@H](N)[C@H](O)C4)c23)c1` the Potency was 4.68 µM (active). For `COc1cc2ncnc(N3CCC(Oc4cnc5ccccc5n4)C3)c2cc1OC` (stereo not given), the Potency was 0.145 µM (active). With `C[C@]12C[C@@H](O)[C@@H]3C[C@@]1(O[C@@H]1O[C@H](CO)[C@@H](O)[C@H](O)[C@H]1O)[C@]3(COC(=O)c1ccccc1)C(=O)O2` the “outcome” value was “inactive [at 17.3 µM]”. With `OCC(CO[C@@H]1O[C@H](CO)[C@@H](O)[C@H](O)[C@H]1O)c1ccc2c(c1)OCO2` (stereo not given in full) the “activity change, negative = cell killing” value was 4.49%. For `C=C1C(OC2OCC(O)C(O)C2O)CC2C(C)(C)C(O)CCC2(C)C1CC/C(C)=C\CO` (stereo not given), the Potency was 8.93 µM (active). In the case of `C=C1C[C@]23C[C@H]1CC[C@H]2[C@@]12CC[C@H](O)[C@@](C)(C(=O)O1)[C@H]2[C@@H]3C(=O)O`, the “activity change, negative = cell killing” value is reported as 4.87%. For `CCCCNc1ncc2c(-c3ccc(F)cc3)nn(CC3CCC(N)CC3)c2n1` (stereo not given), the Potency was 1.62 µM (active). For `CC(C)[C@@H]1C(=O)N(S(C)(=O)=O)[C@@H]2CCN(C(=O)/C=C/CN3CCCCC3)[C@H]21`, the “activity change, negative = cell killing” value was -2.16%. For `N[C@H]1Cc2ccccc2N(O)C1=O`, the Potency was 12.9 µM (active). In the case of `CCN1CCN(Cc2ccc(NC(=O)c3ccc(C)c(/C=C/c4cnc5[nH]ccc5c4OC)c3)cc2C(F)(F)F)CC1`, the Potency is reported as 230 nM (active) and 1.18 µM (active). For `C[C@H](N)C(=O)N[C@@H](Cc1ccc(O)cc1)C(=O)N1CCC[C@H]1C(=O)NCC(=O)N[C@@H](CCCCN)C(=O)N[C@@H](Cc1ccccc1)C(N)=O`, the outcome was “inactive [at 9.23 µM]”. With `Cn1cncc1C(N)(c1ccc(Cl)cc1)c1ccc2c(c1)c(-c1cccc(Cl)c1)cc(=O)n2C` (stereo not given) the Potency was 0.833 µM (active). In the case of `O=C(OCC1=CC(O)C2C=CO[C@@H](O[C@@H]3O[C@H](CO)[C@@H](O)[C@H](O)[C@H]3O)C12)c1ccccc1` (stereo not given in full), the “outcome” value is reported as “inactive [at 17.3 µM]”. For `CCCC(=O)C1CCN(c2ncnc3c2CN(C(=O)c2ccc(-c4ccccc4)cc2)CC3)CC1`, the Potency was 20.5 µM (active). With `C[C@@H]1O[C@@H](O[C@H]2[C@H](O)[C@@H](O[C@@H]3O[C@H](CO)[C@@H](O)[C@H](O[C@@H]4O[C@H](CO)[C@@H](O)[C@H](O)[C@H]4O)[C@H]3O)[C@H](O[C@H]3CC[C@@]4(C)C(=CC[C@@H]5C4CC[C@@]4(C)C5C[C@@H]5OC6(CC[C@@](C)(CO[C@@H]7O[C@H](CO)[C@@H](O)[C@H](O)[C@H]7O)O6)[C@@H](C)[C@@H]54)C3)O[C@@H]2CO)[C@H](O)[C@H](O)[C@H]1OC1OC(CO)C(O)C(O)C1O` (stereo not given in full) the outcome was “inactive [at 9.23 µM]”. `CC1(C)CC[C@@]2(C(=O)O[C@@H]3O[C@H](CO)[C@@H](O)[C@H](O)[C@H]3O)C(C1)C1=CCC3[C@@]4(C)CC[C@@H](O[C@@H]5O[C@H](C(=O)O)[C@@H](O[C@@H]6OC[C@@H](O)[C@H](O)[C@H]6O)[C@H](O[C@@H]6OC[C@](O)(CO)[C@H]6O)[C@H]5O)C(C)(C)C4CC[C@@]3(C)[C@]1(C)C[C@H]2O` (stereo not given in full) gave an activity change, negative = cell killing of -88.4% [at 9.23 µM]. In the case of `Cc1ncc(CCCN(C)C)cc1Nc1ncc2c(n1)-c1ccc(C(F)(F)F)cc1NC(=S)C2`, the Potency is reported as 0.129 µM (active). For `C[C@@H]1O[C@@H](O[C@H]2[C@H](O)[C@@H](C(=O)O)O[C@@H](O[C@H]3CC[C@@]4(C)C(CC[C@]5(C)C4CC=C4C6CC(C)(C)CC[C@]6(C(=O)O)CC[C@]45C)C3(C)C)[C@@H]2O[C@@H]2OC[C@@H](O)[C@H](O)[C@H]2O)[C@H](O)[C@H](O)[C@H]1O` (stereo not given in full), the outcome was “inactive [at 9.23 µM]”. For `CC(=O)c1ccc(O[C@@H]2O[C@H](CO)[C@@H](O)[C@H](O)[C@H]2O)cc1`, the “activity change, negative = cell killing” value was -0.725%.
